The nature of experiment [1]: qHTS RealTime-Glo MT Cell Viability Assay in HepG2 cells - 40 hour (AID 1224870). Further: nearly all actives have a fitted effect of over 50% in size. An outline of the steps: (§1)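 HepG2 cells mixed with RealTime-Glo MT reagents (NanoLuc plus cell-permeant prosubstrate) were seeded at 600 cells/well, incubated 5 h at 37 C/5% CO2, then pinned with compounds in DMSO; nonlytic luminescence tracked viability during 40 h treatment.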
A short description of experiment [2]: A CellTox Green Cytotoxicity Assay to monitor cytotoxicity in HEK293 cells - 40 hour (AID 1224871). Further: nearly all actives have a fitted effect of over 45% in size. Further: potency means the concentration at half of the fitted maximal effect. In outline: (§2)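 Tox21 screen in HEK293: membrane-impermeant cyanine dye fluoresces on binding dead-cell DNA; compound pinned 5 h post-seeding, plates held at 37 C, signal read repeatedly through 40 h.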
A short description of experiment [3]: qHTS RealTime-Glo MT Cell Viability Assay in HEK293 cells - 16 hour (AID 1224872). Further: top concentration of the series differs between compounds; nearly all actives have a fitted effect of over 50% in size. An outline of the steps:
(§3)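 Quantitative high-throughput screen of the Tox21 10K library in HEK293: cells and RealTime-Glo reagents plated together, compound added at 5 h, luminescence monitored through 40 h at 37 C.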
(qHTS replaces the single test concentration by a dilution series.)

A short description of experiment [4]: qHTS RealTime-Glo MT Cell Viability Assay in HepG2 cells - 8 hour (AID 1224873). Further: nearly all actives have a fitted effect of over 55% in size. In outline:
as §1

Experiment [5] in a line: qHTS RealTime-Glo MT Cell Viability Assay in HEK293 cells - 40 hour (AID 1224874). Further: nearly all actives have a fitted effect of over 50% in size. Conditions: RealTime-Glo luminescence; max response: stronger effect = lower value. In outline: (§4)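 HEK293 + NanoLuc + prosubstrate, 600 cells/well; 5 h, 37 C/5% CO2; compound 23 nL in DMSO by pintool; 37 C; luminescence read at 0, 8, 16, 24, 32 and 40 h time points.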
Experiment [6] in a line: A CellTox Green Cytotoxicity Assay to monitor cytotoxicity in HEK293 cells - 24 hour (AID 1224875). Further: series mostly up to about 77 µM; nearly all actives have a fitted effect of over 45% in size. An outline of the steps: as §2
Experiment [7] can be described thus: A CellTox Green Cytotoxicity Assay to monitor cytotoxicity in HepG2 cells - 16 hour (AID 1224876). Further: nearly all actives have a fitted effect of over 45% in size. An outline of the steps:
(§5)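 Measurements at 0, 8, 16, 24, 32 and 40 h of treatment captured CellTox Green fluorescence in HepG2 cells that had been co-plated with reagent and preincubated 5 h at 37 C/5% CO2.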

The nature of experiment [8]: qHTS RealTime-Glo MT Cell Viability Assay in HepG2 cells - 32 hour (AID 1224877). Further: nearly all actives have a fitted effect of over 55% in size. An outline of the steps: (§6)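 Compound treatment began 5 h after plating HepG2 cells (600/well) with NanoLuc luciferase and prosubstrate. Plates stayed at 37 C for 40 h; luminescence was captured at six time points, 0 h through 40 h.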
A short description of experiment [9]: A CellTox Green Cytotoxicity Assay to monitor cytotoxicity in HepG2 cells - 24 hour (AID 1224878). Further: nearly all actives have a fitted effect of over 45% in size. An outline of the steps: as §5
Experiment [10] is described as follows: A CellTox Green Cytotoxicity Assay to monitor cytotoxicity in HepG2 cells - 40 hour (AID 1224879). Further: nearly all actives have a fitted effect of over 40% in size. In outline:
as §5

Experiment [11] is described as follows: qHTS RealTime-Glo MT Cell Viability Assay in HEK293 cells - 0 hour (AID 1224880). Further: nearly all actives have a fitted effect of over 45% in size. Further: potency means the concentration at half of the fitted maximal effect. In outline:
as §4

The nature of experiment [12]: A CellTox Green Cytotoxicity Assay to monitor cytotoxicity in HEK293 cells - 32 hour (AID 1224881). Further: nearly all actives have a fitted effect of over 40% in size. Further: potency means the concentration at half of the fitted maximal effect. In outline: as §2
A short description of experiment [13]: A CellTox Green Cytotoxicity Assay to monitor cytotoxicity in HepG2 cells - 0 hour (AID 1224882). Further: nearly all actives have a fitted effect of over 35% in size. In outline:
as §5

Experiment [14] is described as follows: A CellTox Green Cytotoxicity Assay to monitor cytotoxicity in HepG2 cells - 32 hour (AID 1224883). Further: nearly all actives have a fitted effect of over 50% in size. An outline of the steps: as §5
The nature of experiment [15]: A CellTox Green Cytotoxicity Assay to monitor cytotoxicity in HEK293 cells - 8 hour (AID 1224884). Further: nearly all actives have a fitted effect of over 35% in size. In outline:
as §2

Experiment [16] is described as follows: qHTS RealTime-Glo MT Cell Viability Assay in HepG2 cells - 16 hour (AID 1224885). Further: nearly all actives have a fitted effect of over 50% in size. In outline: as §6
Experiment [17] in a line: qHTS RealTime-Glo MT Cell Viability Assay in HEK293 cells - 24 hour (AID 1224886). Further: nearly all actives have a fitted effect of over 50% in size. Further: potency means the concentration at half of the fitted maximal effect. In outline:
as §3

Experiment [18] is described as follows: qHTS RealTime-Glo MT Cell Viability Assay in HEK293 cells - 8 hour (AID 1224887). An outline of the steps: as §4
The nature of experiment [19]: A CellTox Green Cytotoxicity Assay to monitor cytotoxicity in HEK293 cells - 16 hour (AID 1224888). Further: nearly all actives have a fitted effect of over 35% in size. In outline: as §2
Experiment [20] can be described thus: qHTS RealTime-Glo MT Cell Viability Assay in HepG2 cells - 0 hour (AID 1224889). Further: nearly all actives have a fitted effect of over 50% in size. Further: potency means the concentration at half of the fitted maximal effect. In outline: as §6

This passage reports Potency and max response results from PubChem BioAssay (Tox21).

Where “and” joins values, the source holds several entries; their conditions need not be identical. Equal values may be shown once. Results filed as inconclusive are left out. The source holds several records for some structures; these can differ, active in one and inactive in another. Calls of active or inactive are those of the source. The call rests on the fitted dose curve; in most records, active means well fitted curve in the direction sought with a large enough effect in the repeat runs; inconclusive means weak or mixed curves; inactive means no such curve, though single readings can be large; an effect the other way counts as inactive or inconclusive.
On the % scale 0 is the no-effect control and ±100 the full control effect.

For `Nc1ccc(-c2ccc(N)c(N)c2)cc1N`, the Potency result in [1], in experiment [2], in [3], in experiment [4], in experiment [6] and in experiment [7] was “inactive” throughout. For the same compound, the Potency entry in [8], in [9], in experiment [10], in experiment [11], in [12] and in [13] was “inactive” each time. The Potency entry in [14], in [15], in [16], in experiment [17], in experiment [18] and in experiment [19] was “inactive” each time. Further, the Potency result in experiment [20] was “inactive”. Besides, the max response in [5] was 10% (inactive).

As for `c1cc(OCC2CO2)ccc1Cc1ccc(OCC2CO2)cc1` (configuration not stated), the Potency result in experiment [1], in [2], in experiment [3], in experiment [4], in [6] and in experiment [7] was “inactive” throughout. Moreover, the Potency entry in [8], in experiment [9], in [10], in experiment [11], in experiment [12] and in experiment [14] was “inactive” in each case. Further, the Potency result in experiment [15], in experiment [16], in [17], in experiment [18], in [19] and in experiment [20] was “inactive” each time. In experiment [5], the max response was -28.4% (inactive).

With `Oc1c(Cl)c(Cl)c(Cl)c(Cl)c1Cl`, the Potency entry in [1], in experiment [2], in [3], in experiment [4], in experiment [6] and in [8] was “inactive” each time. Besides, the Potency entry in experiment [9], in [10], in experiment [11], in experiment [12], in [13] and in [14] was “inactive” in each case. In addition, the Potency result in experiment [15], in experiment [16], in experiment [17], in experiment [19] and in experiment [20] was “inactive” each time.

As for `CCN(N=O)C(N)=O`, the Potency entry in experiment [1], in experiment [2], in [3], in experiment [4], in [6] and in [8] was “inactive” throughout. The Potency entry in [9], in experiment [10], in [11], in [12], in experiment [13] and in [14] was “inactive” throughout. In addition, the Potency entry in experiment [15], in [16], in [17], in experiment [18], in experiment [19] and in experiment [20] was “inactive” throughout.

For `O=C1C=CC(=O)C=C1`, the Potency entry in experiment [1], in [2], in experiment [3], in [4], in experiment [6] and in experiment [8] was “inactive” each time. The Potency result in experiment [9], in experiment [10], in experiment [11], in [12], in experiment [14] and in [15] was “inactive” throughout. In addition, the Potency result in [16], in experiment [17], in experiment [18], in experiment [19] and in experiment [20] was “inactive” each time.

For `C=CCN(CC=C)C(=O)C(Cl)Cl`, the Potency result in experiment [1], in experiment [2], in [3], in experiment [4], in [6] and in experiment [8] was “inactive” in each case. The Potency result in experiment [9], in experiment [10], in [11], in experiment [12], in [14] and in [15] was “inactive” throughout. Also, the Potency entry in experiment [16], in experiment [17], in [19] and in experiment [20] was “inactive” in each case. The max response in experiment [5] is 8.06% (inactive) and -1.16% (inactive).

Turning to `CC(C)(c1cc(Cl)c(O)c(Cl)c1)c1cc(Cl)c(O)c(Cl)c1`, the Potency result in experiment [1], in experiment [2], in experiment [3], in experiment [4], in [6] and in experiment [7] was “inactive” each time. The Potency entry in experiment [8], in experiment [9], in experiment [10], in experiment [11], in [12] and in experiment [14] was “inactive” throughout. In addition, the Potency result in [15], in [16], in experiment [17], in [19] and in [20] was “inactive” throughout.

As for `O=c1oc2ccccc2c(O)c1C(CC(O)c1ccc(-c2ccc(Br)cc2)cc1)c1ccccc1` (configuration not stated), the Potency entry in experiment [1], in [2], in [3], in [4], in experiment [6] and in experiment [8] was “inactive” each time. Moreover, the Potency entry in [9], in experiment [10], in experiment [12], in experiment [14], in [15] and in experiment [16] was “inactive” in each case. The Potency entry in experiment [17], in experiment [18] and in experiment [19] was “inactive” in each case. Moreover, in experiment [5], the max response is -3.76% (inactive) and 7.1% (inactive). Also, the Potency was 18.4 µM (active) and 12 µM (active) in experiment [11]; 20.7 µM (active) and 21.3 µM (active) in experiment [20].

Turning to `CC1(C)C(C=C(Cl)Cl)C1C(=O)OC(C#N)c1cccc(Oc2ccccc2)c1` (configuration not stated), the Potency entry in experiment [1], in experiment [2], in experiment [3], in [4], in [6] and in [8] was “inactive” each time. Further, the Potency entry in [9], in experiment [10], in experiment [11], in [12], in [14] and in [15] was “inactive” in each case. Also, the Potency result in experiment [16], in [17], in experiment [19] and in experiment [20] was “inactive” in each case. In experiment [5], the max response was -14.9% (inactive) and 6.86% (inactive).

For `CCOC(=S)S`, the Potency entry in experiment [1], in experiment [2], in experiment [3], in [4], in [6] and in experiment [7] was “inactive” each time. Besides, the Potency entry in experiment [8], in [9], in experiment [10], in [11], in [12] and in experiment [13] was “inactive” each time. For the same compound, the Potency result in [14], in experiment [15], in [16], in [17], in experiment [18] and in experiment [19] was “inactive” throughout. In addition, in [20], the Potency result was “inactive”.

For the compound `c1nc[nH]n1`, the Potency entry in experiment [1], in experiment [2], in experiment [4], in experiment [6], in [7] and in [8] was “inactive” in each case. Moreover, the Potency result in experiment [9], in experiment [10], in [11], in [12], in [13] and in experiment [14] was “inactive” each time. Also, the Potency result in experiment [15], in experiment [16], in experiment [17], in experiment [19] and in experiment [20] was “inactive” each time.

In the case of `CCC(CC)Nc1c([N+](=O)[O-])cc(C)c(C)c1[N+](=O)[O-]`, the Potency entry in experiment [1], in [2], in experiment [4], in experiment [6], in experiment [7] and in [8] was “inactive” each time. For the same compound, the Potency entry in [9], in experiment [10], in experiment [11], in experiment [12], in experiment [13] and in [14] was “inactive” in each case. Further, the Potency result in experiment [15], in [16], in experiment [17], in experiment [19] and in experiment [20] was “inactive” throughout. Also, the max response in [5] is 7.22% (inactive).

Regarding `CCN(CC)N=O`, the Potency result in experiment [1], in [2], in [4], in experiment [6], in experiment [7] and in [8] was “inactive” throughout. Also, the Potency result in experiment [9], in experiment [10], in [11], in [12], in experiment [13] and in experiment [14] was “inactive” each time. Also, the Potency result in [15], in [16], in [17], in experiment [19] and in experiment [20] was “inactive” in each case. Moreover, the max response in experiment [5] is -2.46% (inactive) and 23.7% (inactive).

As for `CC(C)Oc1cc(-n2nc(C(C)(C)C)oc2=O)c(Cl)cc1Cl`, the Potency entry in experiment [1], in [4], in [7], in [8], in [9] and in [10] was “inactive” throughout. The Potency entry in experiment [11], in experiment [13], in experiment [14], in experiment [15], in experiment [16] and in experiment [20] was “inactive” each time. In addition, the Potency in [2] is 682 nM (active) and inactive; in experiment [12], 608 nM (active) and inactive; in experiment [17] it was 30.9 µM (active).
